Measured values from PubChem BioAssay (EPA / NIEHS).
“And” between values parts separate entries of the source, which are not always exact repeats. Equal values may be shown once. Results filed as inconclusive are left out. The source made the active and inactive calls. How the source made its calls, unless noted: active means hit-call score of the fitted dose curve at least 0.9, where 1 is the maximum; inconclusive means response in the unintended direction; inactive means score below 0.9.

Key:
[1] = Tanguay_ZF_120hpf_PIG_legacy: (Legacy) Oregon State University Tanguay Lab 120 Hour Post-fertilization zebrafish Assay for Pigmentation Malformation (AID 2283650)
Outline: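 Dechorionated Tropical 5D wild-type embryos, one per well from 6 hpf, statically exposed at 28C in the dark until 120 hpf, 0.64% DMSO final. Pigmentation scored present/absent by brightfield microscopy; dead embryos not scored; fitted versus DMSO.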

[2] = Tanguay_ZF_120hpf_CIRC_legacy: (Legacy) Oregon State University Tanguay Lab 120 Hour Post-fertilization zebrafish Assay for Circulatory Malformation (AID 2283651)
Outline: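 Tropical 5D wild-type embryos, dechorionated with pronase at 4 hpf, were placed singly in wells at 6 hpf and exposed statically at 28C to 120 hpf (0.64% DMSO final). Circulatory malformation was scored present/absent by brightfield microscopy.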

[3] = Tanguay_ZF_120hpf_SWIM_legacy: (Legacy) Oregon State University Tanguay Lab 120 Hour Post-fertilization zebrafish Assay for Swim Bladder Malformation (AID 2283654);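 further: swim bladder malformation in each larva scored yes or no under brightfield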
Outline: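 Dechorionated wild-type Tropical 5D zebrafish embryos, one per well from 6 hpf, were statically exposed at 28C until 120 hpf in 0.64% DMSO. Swim bladder malformation scored as present/absent by brightfield microscopy; not scored in dead larvae.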

[4] = read-out: ABC Transporter (ABCB1), ABCB1 (gene 5243); test: CLD_ABCB1_6hr: CellzDirect (CLD) Gene Expression Assay for ABC Transporter (ABCB1) at 6 hours (AID 2283659);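 further: hits raise ABCB1 transcript above the DMSO vehicle baseline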
Outline: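 Primary human hepatocytes (two donor preparations) dosed daily for two days with chemicals at multiple concentrations, 0.2% DMSO vehicle; harvested 6 h post-dose. ABCB1 mRNA induction quantified by qNPA chemiluminescence; gain-of-signal fitted versus DMSO.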

[5] = test system: Thyroperoxidase (TPO), gene 54314; test: CCTE_Simmons_AUR_rTPO: CCTE's Amplex UltraRed Assay for Thyroperoxidase (TPO) Inhibition, Simmons Lab (AID 2283662);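 on AC50: potency for loss of signal meaning inhibition of peroxidase activity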
Outline: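 Rat thyroid microsomal TPO + 25 uM AUR in 200 mM K phosphate; cpd 5 nM–87.5 uM [final], 8 conc, 0.5% DMSO; 300 uM H2O2 starts rxn; 37C dark 30 min; endpoint FI 544/590 nm; n=3.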

[6] = CCTE_Simmons_CellTiterGLO_HEK293T: Viability Assessment in CCTE's Assays for Thyroperoxidase (TPO) Inhibition, Simmons Lab (AID 2283665);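 on AC50: cells exposed to compound for 24 h before readout; actives reduce ATP signal below DMSO vehicle meaning cytotoxicity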
Outline: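 HEK293T cells in DMEM with 1% FBS were dosed with 8 concentrations (5 nM–87.5 uM final, 0.5% DMSO) for 24 hr at 37C; ATP content was read by CellTiter-Glo luminescence, loss-of-signal versus DMSO, three biological replicates.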

[7] = Tanguay_ZF_120hpf_TR_legacy: (Legacy) Oregon State University Tanguay Lab 120 Hour Post-fertilization zebrafish Assay for Touch Response (AID 2283667)
Outline: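 Tropical 5D wild-type zebrafish embryos statically exposed to 120 hpf at 28°C, sealed and dark-covered, 0.64% DMSO final; touch response scored as present/absent by brightfield microscopy at 120 hpf. Trimethyltin chloride 5 uM positive control; dead embryos not scored.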

[8] = read-out: organic anion transporter (SLCO1B1), SLCO1B1 (gene 10599); test: CLD_SLCO1B1_6hr: CellzDirect (CLD) Gene Expression Assay for organic anion transporter (SLCO1B1) at 6 hours (AID 2283668);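 further: active means mRNA induction above DMSO baseline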
Outline: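 Primary human hepatocytes dosed daily with test chemicals (multiple concentrations) in 0.2% DMSO vehicle; harvested at 6 h. SLCO1B1 mRNA quantified by qNPA chemiluminescence, fitted as gain-of-signal versus DMSO; cytotoxicity from phase-contrast morphology flagged alongside.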

[9] = read-out: sulfotransferase (SULT2A), SULT2A1 (gene 6822); test: CLD_SULT2A_6hr: CellzDirect (CLD) Gene Expression Assay for sulfotransferase (SULT2A) at 6 hours (AID 2283669);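 further: hits raise transcript level above the DMSO vehicle baseline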
Outline: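 Primary human hepatocytes from two donor preparations were dosed daily with chemicals or 0.2% DMSO and harvested at 6 h. Transcript induction read by qNPA chemiluminescence, fitted for gain of signal relative to DMSO; morphology-based cytotoxicity annotated.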

[10] = read-out: alkyl and aryl transferase (GSTA2), GSTA2 (gene 2939); test: CLD_GSTA2_6hr: CellzDirect (CLD) Gene Expression Assay for alkyl and aryl transferase (GSTA2) at 6 hours (AID 2283666)
Outline: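 Primary human hepatocytes from two donor preparations were dosed daily with fresh compound at multiple concentrations, 0.2% DMSO vehicle. GSTA2 mRNA was measured at 6 hours by qNPA chemiluminescence; induction fitted relative to DMSO, with cytotoxicity flagged morphologically.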

[11] = read-out: xenobiotic metabolism (CYP1A1), CYP1A1 (gene 1543); test: CLD_CYP1A1_6hr: CellzDirect (CLD) Gene Expression Assay for xenobiotic metabolism (CYP1A1) at 6 hours (AID 2283661);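 further: potency for transcript induction above DMSO vehicle baseline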
Outline: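 Primary human hepatocytes from two donors, compound versus 0.2% DMSO vehicle. CYP1A1 mRNA measured 6 h after dosing by quantitative nuclease protection assay with chemiluminescent read-out; induction fitted relative to DMSO, cytotoxicity flagged by microscopy.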

[12] = read-out: glucuronosyltransferase (UGT1A1), UGT1A1 (gene 54658); test: CLD_UGT1A1_6hr: CellzDirect (CLD) Gene Expression Assay for glucuronosyltransferase (UGT1A1) at 6 hours (AID 2283672)
Outline: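 Primary human hepatocytes from two donor preparations, dosed with fresh solutions in 0.2% DMSO, harvested at 6 h. UGT1A1 mRNA measured by qNPA chemiluminescence; induction fitted upward versus DMSO.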

[13] = Tanguay_ZF_120hpf_TRUN_legacy: (Legacy) Oregon State University Tanguay Lab 120 Hour Post-fertilization zebrafish Assay for Truncated Body (AID 2283655)
Outline: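 Binary presence/absence of truncated body is recorded at 120 hpf by brightfield, with non-mortality endpoints skipped after death. Exposure is static from 6 hpf in sealed dark plates at 28C, using dechorionated wild-type zebrafish, 0.64% DMSO.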

[14] = read-out: xenobiotic metabolism (CYP1A2), CYP1A2 (gene 1544); test: CLD_CYP1A2_6hr: CellzDirect (CLD) Gene Expression Assay for xenobiotic metabolism (CYP1A2) at 6 hours (AID 2283663);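 further: potency is for induction meaning a rise in mRNA above DMSO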
Outline: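 Primary human hepatocytes from two donor preparations, dosed daily with multiple concentrations in 0.2% DMSO and harvested at 6 h. CYP1A2 mRNA induction measured by chemiluminescent qNPA, gain of signal fitted against DMSO; cytotoxicity flagged morphologically.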

[15] = read-out: kallikrein-3 (KLK3), KLK3 (gene 354); test: LTEA_HepaRG_KLK3: Life Technologies and Expression Analysis (LTEA) Assay for kallikrein-3 (KLK3) using HepaRG (AID 2283652; active means hit-call score of the fitted dose curve at least 0.9, where 1 is the maximum; inactive means score below 0.9); details: mRNA level, 48 h; actives raise or lower the signal
Outline: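 Differentiated human HepaRG cells in serum-free induction medium exposed 48 h in duplicate, eight-point half-log series from 100 uM in 0.5% DMSO. KLK3 mRNA by qRT-PCR, normalised to ACTB, GAPDH, POLR2A; bidirectional fit versus DMSO.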

[16] = read-out: solute carrier (SLC22A6), SLC22A6 (gene 9356); test: LTEA_HepaRG_SLC22A6: Life Technologies and Expression Analysis (LTEA) Assay for solute carrier (SLC22A6) using HepaRG (AID 2283653; active means hit-call score of the fitted dose curve at least 0.9, where 1 is the maximum; inactive means score below 0.9); details: mRNA level, 48 h; actives raise or lower the signal
Outline: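 SLC22A6 transcript was measured by TaqMan qRT-PCR, normalized to three housekeeping genes, after 48 h duplicate exposure of HepaRG cells (100 uM top, half-log steps, 0.5% DMSO); bidirectional fit against vehicle.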

[17] = Tanguay_ZF_120hpf_NC_legacy: (Legacy) Oregon State University Tanguay Lab 120 Hour Post-fertilization zebrafish Assay for Notochord and Tail Malformation (AID 2283656)
Outline: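 Dechorionated 5D zebrafish, 1/well from 6 hpf; static exposure to 120 hpf, 28C, sealed, dark; final DMSO 0.64% v/v. NC scored binary (present/absent); dead embryos not scored. Fit vs DMSO baseline, gain direction.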

[18] = read-out: solute carrier (SLC10A1), SLC10A1 (gene 6554); test: LTEA_HepaRG_SLC10A1: Life Technologies and Expression Analysis (LTEA) Assay for solute carrier (SLC10A1) using HepaRG (AID 2283657; active means hit-call score of the fitted dose curve at least 0.9, where 1 is the maximum; inactive means score below 0.9); details: mRNA level, 48 h; actives raise or lower the signal
Outline: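 HepaRG cells (single lot) exposed 48 h in serum-free induction medium, 8-point half-log series from 100 uM top in 0.5% DMSO, duplicate. SLC10A1 mRNA by qRT-PCR normalised to ACTB, GAPDH, POLR2A; bidirectional fit versus DMSO.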

[19] = read-out: matrix metalloproteinase-1 (MMP1), MMP1 (gene 4312); test: LTEA_HepaRG_MMP1: Life Technologies and Expression Analysis (LTEA) Assay for matrix metalloproteinase-1 (MMP1) using HepaRG (AID 2283658; active means hit-call score of the fitted dose curve at least 0.9, where 1 is the maximum; inactive means score below 0.9); details: mRNA level, 48 h; actives raise or lower the signal
Outline: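 qRT-PCR (TaqMan, Fluidigm arrays) of MMP1 transcript, normalized against three housekeeping genes and fitted in both directions relative to 0.5% DMSO vehicle. Human HepaRG cultures received duplicate 48 h exposures across 8 points, highest 100 uM with half-log steps.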

[20] = read-out: Cytochrome P450 (CYP24A1_1), CYP24A1 (gene 1591); test: LTEA_HepaRG_CYP24A1_1: Life Technologies and Expression Analysis (LTEA) Assay for Cytochrome P450 (CYP24A1_1) using HepaRG (AID 2283671; active means hit-call score of the fitted dose curve at least 0.9, where 1 is the maximum; inactive means score below 0.9); details: mRNA level, 48 h; actives raise or lower the signal
Outline: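 Differentiated human HepaRG cells in serum-free induction medium, exposed 48 h in duplicate to eight half-log concentrations from 100 uM top, 0.5% DMSO. Transcript measured by TaqMan qRT-PCR, normalised to ACTB, GAPDH, POLR2A; bidirectional fitting versus DMSO.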

## CCCN(CCC)c1c([N+](=O)[O-])cc(S(N)(=O)=O)cc1[N+](=O)[O-]
[1]
  outcome: inactive
[2]
  outcome: inactive
[3]
  outcome: inactive
[4]
  outcome: inactive
[5]
  outcome: inactive
[6]
  AC50: 27.1 µM (active) [middle of 5 runs]
[7]
  outcome: inactive
[8]
  outcome: inactive
[9]
  outcome: inactive

## Cc1c(F)c(F)c(COC(=O)C2C(/C=C(\Cl)C(F)(F)F)C2(C)C)c(F)c1F (stereo not given)
[1]
  AC50: 3.42 µM (active)
[2]
  outcome: inactive
[3]
  outcome: inactive
[4]
  outcome: inactive
[10]
  outcome: inactive
[7]
  AC50: 3.23 µM (active)
[8]
  outcome: inactive
[9]
  outcome: inactive

## CCOP(=S)(OCC)SCn1c(=O)oc2cc(Cl)ccc21
[1]
  outcome: inactive
[2]
  outcome: inactive
[3]
  outcome: inactive
[4]
  outcome: inactive
[11]
  AC50: 0.36 µM (active)
[5]
  AC50: 2.18 µM (active)
[6]
  AC50: 67.4 µM (active)
[10]
  outcome: inactive
[9]
  outcome: inactive
[12]
  outcome: inactive

## COc1nc(C)nc(NC(=O)NS(=O)(=O)c2ccccc2CCC(F)(F)F)n1
[4]
  outcome: inactive
[10]
  outcome: inactive
[8]
  outcome: inactive
[9]
  outcome: inactive

## CS/C(C)=N/OC(=O)N(C)SN(C)C(=O)O/N=C(\C)SC
[1]
  outcome: inactive
[3]
  outcome: inactive

## CCc1nn(C)c(C(=O)NCc2ccc(C(C)(C)C)cc2)c1Cl
[1]
  outcome: inactive
[2]
  outcome: inactive
[3]
  outcome: inactive
[10]
  outcome: inactive
[8]
  outcome: inactive
[9]
  AC50: 2.8 µM (active)

## CNC(=S)S
[1]
  outcome: inactive
[5]
  AC50: 22 µM (active) and 23 µM (active)
[6]
  outcome: inactive
[7]
  outcome: inactive
[9]
  AC50: 7.49 µM (active)
[12]
  outcome: inactive

## CC1COC(Cn2cncn2)(c2ccc(Oc3ccc(Cl)cc3)cc2Cl)O1 (stereo not given)
[2]
  outcome: inactive
[3]
  outcome: inactive
[4]
  outcome: inactive
[5]
  outcome: inactive
[6]
  AC50: 27.9 µM (active)
[8]
  outcome: inactive
[9]
  AC50: 20 µM (active)

## CCNc1nc(Cl)nc(NCC)n1
[2]
  outcome: inactive
[3]
  outcome: inactive
[13]
  outcome: inactive
[8]
  outcome: inactive

## COc1ccc(C(c2ccc(OC)cc2)C(Cl)(Cl)Cl)cc1
[2]
  outcome: inactive
[3]
  outcome: inactive
[4]
  outcome: inactive
[11]
  AC50: 15.8 µM (active)
[14]
  AC50: 17.3 µM (active)
[9]
  outcome: inactive

## COC(=O)C=C(C)OP(=O)(OC)OC
[1]
  outcome: inactive
[2]
  outcome: inactive
[3]
  outcome: inactive
[5]
  AC50: 14 µM (active)
[6]
  outcome: inactive
[10]
  outcome: inactive
[8]
  outcome: inactive
[9]
  outcome: inactive

## CCON=C(CC)C1=C(O)CC(c2c(C)cc(C)cc2C)CC1=O (stereo not given)
[1]
  outcome: inactive
[3]
  outcome: inactive
[10]
  outcome: inactive
[8]
  outcome: inactive

## CC(C)Oc1cc(-n2nc(C(C)(C)C)oc2=O)c(Cl)cc1Cl
[2]
  outcome: inactive
[3]
  outcome: inactive
[10]
  outcome: inactive
[7]
  outcome: inactive
[9]
  outcome: inactive

## OC(c1ccc(Cl)cc1)(c1cncnc1)c1ccccc1Cl (stereo not given)
[1]
  outcome: inactive
[15]
  outcome: inactive
[16]
  outcome: inactive
[3]
  outcome: inactive
[17]
  outcome: inactive
[18]
  AC50: 24.1 µM (active)
[19]
  AC50: 59.8 µM (active)
[4]
  outcome: inactive
[8]
  outcome: inactive
[9]
  outcome: inactive
[20]
  outcome: inactive
